Data as given in PubChem BioAssay (Tox21).
Records with an inconclusive call do not appear. The source made the active and inactive calls. Unless noted, calls follow the shape of the dose curve; as a rule, active = well fitted curve in the direction sought with a large enough effect in the repeat runs; inconclusive = weak or mixed curves; inactive = no such curve, though single readings can be large; an effect the other way counts as inactive or inconclusive.

Assays:
[1] = biological target: Thyrotropin receptor (Homo sapiens) (UniProt P16473); assay: qHTS assay to identify small molecule agonists of the thyroid stimulating hormone receptor (TSHR) signaling pathway (AID 1224843; calls by dose curve; also: nearly all actives have a fitted effect of over 45% in size)
How it was run: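 Compounds are titrated over 15 concentrations, in triplicate, onto TSHR-HEK293 cells seeded at 800/well. Plates sit 30 min at room temperature before cAMP-d2 and anti-cAMP cryptate are added; signal is read after a further hour.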

[2] = qHTS assay to identify small molecule agonists of the hypoxia (HIF-1) signaling pathway - cell viability counter screen (AID 1224844; calls by dose curve; also: nearly all actives have a fitted effect of over 50% in size)
How it was run: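 Cytotoxicity measured by CellTiter-Glo ATP luminescence in the wells also read for beta-lactamase signal. Cells were HRE-bla ME-180 (2,000/well, 0.5% dialyzed FBS), exposed to compounds for 17 h at 37C.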

[3] = qHTS assay to identify small molecule agonists of H2AX (AID 1224845; active = well fitted activation curve with a large enough effect in the signal ratio in the repeat runs, not every such curve was filed as active; the % refers to the signal ratio)
How it was run: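 Wild-type CHO-K1 cells plated overnight, then exposed 3 hr at 37C to compounds at 15 concentrations (0.76% DMSO). Lysed, then HTRF anti-pH2AX(S139)-cryptate/anti-H2AX-d2 detection after 24 hr at room temperature; emissions 665 and 620 nm.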

[4] = qHTS assay to identify small molecule agonists of the hypoxia (HIF-1) signaling pathway (AID 1224846; active = well fitted activation curve with a large enough effect in the signal ratio in the repeat runs, not every such curve was filed as active; the % refers to the signal ratio)
How it was run: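 Compounds added to ME-180 cells carrying hypoxia-response-element beta-lactamase reporter (0.5% dialyzed FBS, 5 h preplating), 17 h at 37C; agonist activity detected by CCF4-AM B/G FRET read-out.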

[5] = qHTS assay to identify small molecule agonists of H2AX - cell viability counter screen (AID 1224847; calls by dose curve; also: top concentration of the series differs between compounds; nearly all actives have a fitted effect of over 30% in size)
How it was run: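 CHO-K1 cells plated overnight at 37C, then exposed 3 h at 37C to compounds at 15 concentrations (0.76% DMSO final). Viability by CellTiter-Glo luminescence after 30 min at room temperature.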

[6] = qHTS RealTime-Glo MT Cell Viability Assay in HepG2 cells - 24 hour (AID 1224867); also: nearly all actives have a fitted effect of over 50% in size
How it was run: (§1)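 HepG2 cells (600/well) were dispensed with RealTime-Glo reagents, incubated 5 h at 37 °C, then treated with compounds in DMSO for up to 40 h. Nonlytic NanoLuc luminescence reflecting viable cells was read at each stated time point.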

[7] = qHTS RealTime-Glo MT Cell Viability Assay in HEK293 cells - 32 hour (AID 1224868); also: top concentration of the series differs between compounds; nearly all actives have a fitted effect of over 50% in size
How it was run: (§2)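 HEK293 cells seeded with NanoLuc/prosubstrate reagent, rested 5 h at 37 C, then dosed and kept at 37 C up to 40 h. Nonlytic real-time luminescence from viable cells read at 0, 8, 16, 24, 32 and 40 h.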

[8] = A CellTox Green Cytotoxicity Assay to monitor cytotoxicity in HEK293 cells - 0 hour (AID 1224869); also: nearly all actives have a fitted effect of over 50% in size
How it was run: (§3)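 Fluorescence from a DNA-binding dye excluded by viable cells was measured repeatedly in the same HEK293 wells (600 cells/well) during continuous compound exposure at 37 C. Each assay gives one read point: 0, 8, 16, 24, 32 or 40 h.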

[9] = qHTS RealTime-Glo MT Cell Viability Assay in HepG2 cells - 40 hour (AID 1224870); also: nearly all actives have a fitted effect of over 50% in size
How it was run: (§4)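 HepG2 cells mixed with RealTime-Glo MT reagents (NanoLuc plus cell-permeant prosubstrate) were seeded at 600 cells/well, incubated 5 h at 37 C/5% CO2, then pinned with compounds in DMSO; nonlytic luminescence tracked viability during 40 h treatment.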

[10] = A CellTox Green Cytotoxicity Assay to monitor cytotoxicity in HEK293 cells - 40 hour (AID 1224871); also: nearly all actives have a fitted effect of over 45% in size
How it was run: as §3

[11] = qHTS RealTime-Glo MT Cell Viability Assay in HEK293 cells - 16 hour (AID 1224872)
How it was run: as §2

[12] = qHTS RealTime-Glo MT Cell Viability Assay in HepG2 cells - 8 hour (AID 1224873); also: nearly all actives have a fitted effect of over 55% in size
How it was run: as §4

[13] = qHTS RealTime-Glo MT Cell Viability Assay in HEK293 cells - 40 hour (AID 1224874); conditions: RealTime-Glo luminescence; max response: hits give low values; also: nearly all actives have a fitted effect of over 50% in size
How it was run: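 Luminescence, which tracks viable cell number through reduction of the prosubstrate to a NanoLuc substrate, was read over continuous 37 C culture. Cells (600/well) were premixed with reagent and rested 5 h before 23 nL of compound in DMSO was pinned.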

[14] = A CellTox Green Cytotoxicity Assay to monitor cytotoxicity in HEK293 cells - 24 hour (AID 1224875); also: series mostly up to about 77 µM; nearly all actives have a fitted effect of over 45% in size
How it was run: as §3

[15] = A CellTox Green Cytotoxicity Assay to monitor cytotoxicity in HepG2 cells - 16 hour (AID 1224876); also: nearly all actives have a fitted effect of over 45% in size
How it was run: (§5)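 Real-time cytotoxicity: fluorescence of a cell-impermeant cyanine dye binding DNA of dead HepG2 cells, measured repeatedly (0–40 h) during compound exposure at 37 C. Cells seeded 600/well with reagent, dosed after 5 h.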

[16] = qHTS RealTime-Glo MT Cell Viability Assay in HepG2 cells - 32 hour (AID 1224877); also: nearly all actives have a fitted effect of over 55% in size
How it was run: as §1

[17] = A CellTox Green Cytotoxicity Assay to monitor cytotoxicity in HepG2 cells - 24 hour (AID 1224878); also: nearly all actives have a fitted effect of over 45% in size
How it was run: as §5

[18] = A CellTox Green Cytotoxicity Assay to monitor cytotoxicity in HepG2 cells - 40 hour (AID 1224879); also: nearly all actives have a fitted effect of over 40% in size
How it was run: as §5
% is scaled to controls: 0 for no effect and ±100 for the full control effect.

Chain of Thyrotropin receptor (Homo sapiens) (P16473 whole entry, looked up): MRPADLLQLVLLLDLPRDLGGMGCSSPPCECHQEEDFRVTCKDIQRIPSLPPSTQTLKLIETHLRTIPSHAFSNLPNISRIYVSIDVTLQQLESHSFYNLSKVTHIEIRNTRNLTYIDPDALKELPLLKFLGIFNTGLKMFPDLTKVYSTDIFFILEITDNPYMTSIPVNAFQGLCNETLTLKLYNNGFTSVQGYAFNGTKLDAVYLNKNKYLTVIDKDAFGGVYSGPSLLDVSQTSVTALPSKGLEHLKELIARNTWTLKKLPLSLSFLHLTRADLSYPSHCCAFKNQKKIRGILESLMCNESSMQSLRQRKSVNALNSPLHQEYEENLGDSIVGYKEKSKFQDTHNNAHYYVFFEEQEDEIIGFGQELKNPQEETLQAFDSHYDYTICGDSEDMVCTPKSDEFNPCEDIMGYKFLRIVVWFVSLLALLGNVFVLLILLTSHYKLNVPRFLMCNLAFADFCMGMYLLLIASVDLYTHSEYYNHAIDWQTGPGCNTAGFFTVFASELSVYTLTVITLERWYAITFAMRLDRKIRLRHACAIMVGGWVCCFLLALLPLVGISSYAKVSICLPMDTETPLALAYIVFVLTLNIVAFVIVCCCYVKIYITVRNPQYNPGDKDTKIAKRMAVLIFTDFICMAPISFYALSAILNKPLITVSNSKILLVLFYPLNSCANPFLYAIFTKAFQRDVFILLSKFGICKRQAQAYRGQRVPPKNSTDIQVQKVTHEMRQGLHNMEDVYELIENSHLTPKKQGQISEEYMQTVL

CCCCCCCCOc1ccc(C(=O)O)cc1
inactive: Potency [1] | Potency [2] | Potency [3] | outcome [4] | Potency [5] | Potency [6] | Potency [7] | Potency [8] | Potency [9] | Potency [10] | Potency [11] | Potency [12] | max response [13] -8.38% | Potency [14] | Potency [15] | Potency [16] | Potency [17] | Potency [18]

CO[C@]1(NC(=O)CSC(F)F)C(=O)N2C(C(=O)O)=C(CSc3nnnn3CCO)CO[C@H]21
inactive: Potency [1] | Potency [2] | Potency [3] | outcome [4] | Potency [5] | Potency [6] | Potency [7] | Potency [8] | Potency [9] | Potency [10] | Potency [11] | Potency [12] | max response [13] 21.2% | Potency [14] | Potency [15] | Potency [16] | Potency [17] | Potency [18]

Cc1ccccc1S
inactive: Potency [1] | Potency [2] | Potency [3] | outcome [4] | Potency [5] | Potency [6] | Potency [7] | Potency [8] | Potency [9] | Potency [10] | Potency [11] | Potency [12] | max response [13] -6.46% | Potency [14] | Potency [15] | Potency [17] | Potency [18]

CO/N=C(/C(=O)N[C@@H]1C(=O)N2C(C(=O)O)=C(COC(N)=O)CS[C@H]12)c1ccco1
inactive: Potency [1] | Potency [2] | Potency [3] | outcome [4] | Potency [5] | Potency [6] | Potency [7] | Potency [8] | Potency [9] | Potency [10] | Potency [12] | max response [13] 10.8% | Potency [14] | Potency [15] | Potency [16] | Potency [17] | Potency [18]

CCc1ccccc1
inactive: Potency [1] | Potency [2] | Potency [3] | outcome [4] | Potency [5] | Potency [6] | Potency [7] | Potency [8] | Potency [9] | Potency [10] | Potency [11] | Potency [12] | max response [13] 10.2% | Potency [14] | Potency [15] | Potency [16] | Potency [17] | Potency [18]

CCOc1ccccc1O[C@H](c1ccccc1)[C@H]1CNCCO1
inactive: Potency [1] | Potency [2] | Potency [3] | outcome [4] | Potency [5] | Potency [6] | Potency [7] | Potency [8] | Potency [9] | Potency [10] | Potency [11] | Potency [12] | max response [13] 1.67% | Potency [14] | Potency [15] | Potency [17]

CCC1CO1 (stereo not drawn)
inactive: Potency [1] | Potency [2] | Potency [3] | outcome [4] | Potency [5] | Potency [6] | Potency [7] | Potency [8] | Potency [9] | Potency [10] | Potency [12] | max response [13] 4.39% | Potency [14] | Potency [15] | Potency [17] | Potency [18]

C=C(C)CCCC(C)CCO (stereo not drawn)
inactive: Potency [1] | Potency [2] | Potency [3] | outcome [4] | Potency [5] | Potency [6] | Potency [7] | Potency [8] | Potency [9] | Potency [10] | Potency [11] | Potency [12] | max response [13] -17.9% | Potency [14] | Potency [15] | Potency [16] | Potency [17] | Potency [18]

CCCC(=O)C(=O)O
inactive: Potency [1] | Potency [2] | Potency [3] | outcome [4] | Potency [5] | Potency [6] | Potency [7] | Potency [8] | Potency [9] | Potency [10] | Potency [11] | Potency [12] | max response [13] 13.4% | Potency [14] | Potency [15] | Potency [16] | Potency [17] | Potency [18]

CCCCCCCCN
inactive: Potency [1] | Potency [2] | Potency [3] | outcome [4] | Potency [5] | Potency [6] | Potency [7] | Potency [8] | Potency [9] | Potency [10] | Potency [11] | Potency [12] | max response [13] -0.288% | Potency [14] | Potency [15] | Potency [16] | Potency [17] | Potency [18]

NNC(=O)CP(=O)(c1ccccc1)c1ccccc1
inactive: Potency [1] | Potency [2] | Potency [3] | outcome [4] | Potency [5] | Potency [6] | Potency [7] | Potency [8] | Potency [9] | Potency [10] | Potency [11] | Potency [12] | max response [13] -3.49% | Potency [14] | Potency [15] | Potency [16] | Potency [17] | Potency [18]

CCOC(C)=O
inactive: Potency [1] | Potency [2] | Potency [3] | outcome [4] | Potency [5] | Potency [6] | Potency [7] | Potency [8] | Potency [9] | Potency [10] | Potency [12] | max response [13] 0.693% | Potency [14] | Potency [15] | Potency [16] | Potency [17] | Potency [18]

CN1CC(=O)N2[C@H](c3ccc4c(c3)OCO4)c3[nH]c4ccccc4c3C[C@@H]2C1=O
inactive: Potency [1] | Potency [2] | Potency [3] | outcome [4] | Potency [5] | Potency [6] | Potency [7] | Potency [8] | Potency [9] | Potency [10] | Potency [11] | Potency [12] | max response [13] -16.3% | Potency [14] | Potency [15] | Potency [16] | Potency [17] | Potency [18]

COC(=O)CCS
inactive: Potency [1] | Potency [2] | Potency [3] | outcome [4] | Potency [5] | Potency [6] | Potency [7] | Potency [8] | Potency [9] | Potency [10] | Potency [11] | Potency [12] | max response [13] 21.6% | Potency [14] | Potency [15] | Potency [16] | Potency [17] | Potency [18]

C=C(C)C(=O)OCCCCCCCCCCCCC
inactive: Potency [1] | Potency [2] | Potency [3] | outcome [4] | Potency [5] | Potency [6] | Potency [7] | Potency [8] | Potency [9] | Potency [10] | Potency [11] | Potency [12] | max response [13] 4.36% | Potency [14] | Potency [15] | Potency [16] | Potency [17] | Potency [18]
